Data published in PubChem BioAssay (NCATS).
Results filed as inconclusive are left out. Where a call stands in place of a potency, no number is given. A number with no mark means an inactive call. Activity calls are given as the source filed them. The call rests on the fitted dose curve; in most records, active means well fitted cell-killing curve with a large enough effect; inconclusive means small, poorly fitted or top-dose-only effect, or effect the other way; inactive means flat fitted curve, though single readings scatter.

The compounds below were run on CASKI (assay: Primary qHTS to identify gynecologic anti-cancer compounds using libraries of approved drugs and bioactive compounds (AID 1345084; further: nearly all actives have a fitted effect of over 55% in size)). Details: Gynecologic cancer cell panel viability, ATPlite luminescence, 48 h; series mostly up to 57.5 µM.
Outline: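 Cells, 1,000 per well, plated 16 h, then exposed 48 h at 37 C to compounds. Viability by ATPlite luminescence after 15 min at room temperature.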

Compound | Potency | activity change, negative = cytotoxicity
Cc1ncc([N+](=O)[O-])n1CC(O)CCl (stereo not drawn) | inactive | –
C[C@@H]1CCN(C(=O)[C@H](CCCN=C(N)N)NS(=O)(=O)c2cccc3c2NC[C@H](C)C3)[C@@H](C(=O)O)C1 | inactive | –
C[C@H](NC(CCc1ccccc1)C(=O)O)C(=O)N1CCC[C@H]1C(=O)O (stereo partly drawn) | inactive | –
Oc1ccc(C(O)CNCCCCCCNCC(O)c2ccc(O)c(O)c2)cc1O (stereo not drawn) | inactive | –
CCCCC(CC)COC(=O)c1ccccc1O (stereo not drawn) | inactive | –
N[C@H](C(=O)O)c1ccc(O)cc1 | inactive | –
NC(=O)NC(=O)Cc1ccccc1 | inactive | –
C#CCN(C)Cc1ccccc1 | inactive | –
NS(=O)(=O)c1cc2c(cc1C(F)(F)F)NC(Cc1ccccc1)NS2(=O)=O (stereo not drawn) | inactive | –
O=C1N=C(O)CN1/N=C/c1ccc(-c2ccc([N+](=O)[O-])cc2)o1 | inactive | –
CCCCCCCCCCCCCCCCCCOCC(O)CO (stereo not drawn) | inactive | –
NCCNCCNCCNCCN | – | 1.72% [at 11.6 µM]
CN(C)CCCO[C@@H]1[C@H]2OC(C)(C)O[C@H]2O[C@@H]1C(O)CO (stereo partly drawn) | inactive | –
OC[C@H]1O[C@@H](O[C@@H]2[C@@H](CO)O[C@](O)(CO)[C@H]2O)[C@H](O)[C@@H](O)[C@H]1O | inactive | –
N[C@@H](CSSC[C@H](N)C(=O)O)C(=O)O | – | 7.1% [at 0.462 µM]
CC1(C)CO[C@@H](CC(=O)O)CN1 | inactive | –
CC1=C(C/C=C(\C)CCC[C@H](C)CCC[C@H](C)CCCC(C)C)C(=O)c2ccccc2C1=O | inactive | –
COc1cc(C(=O)N2CCOCC2)cc(OC)c1OC | inactive | –
CCCCC/C(C=O)=C\c1ccccc1 | inactive | –

Compound | Potency | activity change, negative = cytotoxicity
CC(=O)Nc1ccc(/C=N/NC(N)=S)cc1 | inactive | –
O=C1OC(OC(=O)c2cccnc2Nc2cccc(C(F)(F)F)c2)c2ccccc21 (stereo not drawn) | inactive | –
O=C(O)CN1C(=O)c2cccc3cccc(c23)C1=O | inactive | –
CN1[C@@H]2CC[C@H]1CC(OC(=O)C(O)c1ccccc1)C2 (stereo partly drawn) | inactive | –
O=C(Oc1ccccc1C(=O)O)c1ccccc1O | inactive | –
CC(COc1ccccc1)NC(C)C(O)c1ccc(O)cc1 (stereo not drawn) | inactive | –
CCN(CC)CCOC(=O)C1(C2CCCCC2)CCCCC1 | inactive | –
Cc1cc(O)cc2c1O[C@](C)(CCC[C@H](C)CCC[C@H](C)CCCC(C)C)CC2 | inactive | –
O=S(=O)(O)c1cc(I)c(O)c2ncccc12 | inactive | –
Cc1ncc(COP(=O)(O)O)c(C=O)c1O | inactive | –
CO/N=C(\C(=O)N[C@@H]1C(=O)N2C(C(=O)O)=C(CSc3nc(=O)c(O)nn3C)CS[C@H]12)c1csc(N)n1 | inactive | –
O=C(O)COc1nn(Cc2ccccc2)c2ccccc12 | inactive | –
CCCc1c(OCCCCc2nn[nH]n2)ccc(C(C)=O)c1O | inactive | –
COc1ccc2cc1Oc1cc3c(cc1OC)CC[N+](C)(C)[C@H]3Cc1ccc(cc1)Oc1c(OC)c(OC)cc3c1[C@@H](C2)[N+](C)(C)CC3 | inactive | –
NC1CCN(c2cccc(Cl)n2)CC1 | inactive | –
CC(O)COc1ccccc1 (stereo not drawn) | inactive | –
CC1CC(OC(=O)C(O)c2ccccc2)CC(C)(C)N1C (stereo not drawn) | inactive | –
O=C1O[C@H](CO)[C@@H](O)[C@H](O)[C@H]1O | inactive | –
NC(CSCC(=O)O)C(=O)O (stereo not drawn) | inactive | –
